Compound activity (PubChem)
Compounds with a hit are over-represented: about 3.5% of the library has one in this group of screens.
mHTT-CaM PPI inh: mHTT-calmodulin interaction abrogation. AlphaScreen His-mHTT/GST-CaM binding, luminescence. inhibition, % at 15 µM. 190,000 compounds, 3.6% hits;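 further: 0% = both proteins with DMSO and 100% = one protein alone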
Pf apPOL inh: Pf-apPOL DNA polymerase inhibition. inhibition, % at 10 µM. Recombinant Pf-apPOL, molecular beacon fluorescence, 1.5 h. 210,000 compounds, 0.25% hits. AID 1794808
Active calls of the source: *; . = no result given; + = active, no number. No stated cut-off is given here; in the data, active means inhibition above about 50%; inactive means the rest.

SMILES	mHTT-CaM PPI inh	Pf apPOL inh
CCOC(=O)c1c(S(=O)(=O)NCc2ccc3c(c2)OCO3)n[nH]c1CC	0.6	-3.1
CS(=O)(=O)N1CCCc2ccc(NC(=O)Nc3ccc(Cl)c(Cl)c3)cc21	-24.5	-5.2
COc1ccc(CNC(=O)c2ccc3[nH]c4c(c3c2)CN(C(C)=O)CC4)c(OC)c1	50.7*	-3.3
CNc1ncnc2c1C(c1ccc([N+](=O)[O-])cc1)c1c(NC)ncnc1O2	52.0*	16.0
O=C(NCCCN1CCOCC1)c1cc2nc(-c3cccs3)cc(C(F)(F)Cl)n2n1	25.0	-4.1
Cc1ccc(C)c(N2CCN(C(=O)c3ccc4c(c3)nc3n4CCCC3)CC2)c1	84.5*	-4.6
Cc1ccc(C2=NC(C)(C)NC(c3ccccc3O)C2)cc1 (centres undefined)	100.0*	-3.4
CC(C)CN1CCn2cc(C(=O)N3CCN(c4ccccc4Cl)CC3)nc2C1	45.7	-4.2
O=C(NCCN1CCOCC1)C1CCCc2c1[nH]c1ccccc21 (centres undefined)	24.5	-0.1
CC(C)(C)N1Cc2nnn(Cc3ccccc3)c2-c2cc(F)ccc2S1(=O)=O	-6.4	-2.5
NNc1ncnc2sc3c(c12)CCC3	99.8*	-3.4
CCOC(=O)N1CCC2(CC1)N=C(c1ccc(F)cc1)CC(c1cc(Cl)ccc1O)N2 (centres undefined)	29.4	4.0
Cn1c(-c2cccc(C(=O)NC3CCCCCC3)c2)nc2cccnc21	-0.9	-3.2
CCN(CC)c1ccc(/C=C2/N=C(c3ccc(F)cc3)OC2=O)cc1	1.0	-4.3
O=C(Nc1nccn(-c2cccc(Cl)c2)c1=O)c1ccccn1	-4.4	-2.6
COc1cc(C=C2Oc3c(ccc4c3CN(c3ccc5c(c3)OCO5)CO4)C2=O)cc(OC)c1OC	59.1*	-1.4
COc1ccccc1CC(=O)N1CCC2(C1)NCc1ccccc1NC2=NC(C)(C)C (centres undefined)	46.6	-5.1
CCOc1ccc(NC(=O)CSc2nnc(-c3ccco3)c(-c3ccco3)n2)cc1	82.0*	-2.6
CC(=O)NC(c1ccccc1Cl)c1cc(Cl)c2cccnc2c1O (centres undefined)	95.0*	7.7
CNC(=O)c1c(NC(C)=O)sc2c1CCCCC2	-2.5	-39.6
Cc1ccc(C2CC(c3cccn3C)=NN2C(=O)CN(C)C(=O)C2CCC2)cc1 (centres undefined)	53.9*	-7.6
COc1cc(/C=C/c2nc(-c3ccccc3O)n(-c3ccccc3)n2)ccc1O	88.0*	-7.6
CCc1cc(-c2n[nH]c(C)c2-c2nc3ccccc3s2)c(O)cc1OC	98.2*	-1.1
Cc1ccc(-n2nc3cc(N)c(Cl)cc3n2)cc1	59.0*	6.7
CC(NC(=O)c1ccccc1Br)C(=O)N1CCCc2ccccc21 (centres undefined)	-4.6	4.2
SMILES	mHTT-CaM PPI inh	Pf apPOL inh
CC(=O)N1N=C(c2c(-c3ccccc3)c3cc(Cl)ccc3[nH]c2=O)CC1c1ccc(Cl)cc1 (centres undefined)	100.0*	-6.1
COCCCNC(=O)c1cc(-c2ccc(OC)cc2OC)nc2ccccc12	1.9	-6.6
C1=CC2c3cccc4c3N(CC2C1)CC1CC=CC41 (centres undefined)	39.8	.
[N-]=[N+]=N[C@@H](CCN1CC[C@H](OCc2ccccc2)CCC1=O)c1ccccc1	51.4*	-3.0
Cc1ccc(NC(=O)CN2CCC(c3nc(-c4ccc(F)cc4)no3)CC2)cc1	-4.6	4.8
O=C(NCC1CCCO1)c1cc2c(s1)CCN(C(=O)c1ccccc1)C2 (centres undefined)	-2.8	-1.5
Cc1ccc(-n2cc(-c3ccc(Cl)cc3)[nH]c2=O)cc1F	33.0	-6.8
O=C(c1ccc([N+](=O)[O-])cc1)N1CCN(Cc2c[nH]c3ccccc23)CC1	20.5	-1.8
C=CSc1sc(Cl)c(N2CCCCCC2)c1[N+](=O)[O-]	43.0	6.1
Cc1ccc(F)c(-n2nnc(C(=O)O)c2-c2ccccn2)c1	-9.2	-6.7
COc1ccccc1C(=O)N1CCCC(c2ccnc(-c3cccc(C)c3)n2)C1 (centres undefined)	21.6	-4.6
COc1cccc(C2C=C(c3ccc(F)cc3)Nc3nc4ccccc4n32)c1OC (centres undefined)	40.0	0.0
COc1cc(-c2nc(C=Nc3ccc(C)cc3)c(O)o2)cc(OC)c1OC	27.0	-4.4
CCOc1ccc(-c2csc(Nc3ccccn3)n2)cc1	13.0	3.9
CCOc1cc(O)c(-c2n[nH]c(C)c2-c2ccc(F)cc2)cc1CC	46.6	-3.7
C=C(C)CC1Nc2ccccc2NC1CC(=C)C (centres undefined)	56.0*	.
COc1ccc(-c2csc(Nc3ccccn3)n2)cc1OC	49.7	-4.6
COc1ccc(CCNC(=O)CC23CC4CC(C2)CC(c2ccccc2)(C4)C3)cc1OC	19.7	-4.5
CCOc1ccc(C(=O)N2CCC(n3c(-c4ccoc4)nc4cccnc43)C2)cc1 (centres undefined)	4.8	1.4
N#CC1=C(N)N(c2ccc(Cl)cc2)C2=C(C(=O)CCC2)C1c1cccnc1 (centres undefined)	1.0	-0.8
O=[N+]([O-])C(=C1SCCS1)C(=C(Cl)Cl)N1CCCCC1	70.0*	3.1
Cc1ccc(N2CCN(C(=O)c3sc4ncn(C)c(=O)c4c3C)CC2C)cc1 (centres undefined)	31.0	-3.4
Cc1cccc(-c2noc(C3CCCN3C(=O)c3cccc(Cl)c3)n2)c1 (centres undefined)	30.3	-6.5
O=C(c1cc(-c2ccco2)n(C2CCS(=O)(=O)C2)n1)N1CCN(c2ccccn2)CC1 (centres undefined)	-3.1	-4.7
CCCCCCCNC(=O)C1CCCN(c2ncc(-c3ccc(F)cc3)cn2)C1 (centres undefined)	-1.6	-4.4
SMILES	mHTT-CaM PPI inh	Pf apPOL inh
COc1ccc(C2=CC(c3ccccc3)n3nc(CCCO)nc3N2)cc1 (centres undefined)	17.0	-18.5
COc1cc(C2(c3ccc(O)c(OC)c3)C(=O)Nc3c(C)cc(Br)cc32)ccc1O	59.6*	3.4
COc1ccc(N=C(N)C(C#N)=Cc2[nH]c3ccccc3c2O)cc1	69.0*	2.5
CCOC(=O)C1=C(C)c2ccccc2N(C(=O)OC)C1(C)C(=O)OCC (centres undefined)	40.8	78.0*
O=C(Cc1nc(-c2ccccn2)n[nH]1)Nc1cccc(Cl)c1	99.4*	-11.5
CCOc1ccccc1C1N=C(c2ccc3c(c2)OCO3)CC(c2ccccc2O)N1 (centres undefined)	6.0	-2.3
CCOC(=O)c1oc(C(=O)O)c2c1OCCO2	-0.7	.
CC(C)N1C(=O)C(C)(C(=O)NCc2cccs2)Oc2cccnc21 (centres undefined)	-9.9	-5.4
COc1ccc(CC(=O)Nc2ccccc2)cc1OC	-2.3	-6.1
COc1ccc(OC)c(CNc2ccc([N+](=O)[O-])cc2C)c1	50.7*	5.4
Cc1c(C(=O)N(C)C)sc2c1c(=O)n(-c1ccccc1)c(=O)n2Cc1ccccc1C#N	14.0	-1.7
CC(C)Oc1ccc(C(=O)Nc2cc(-c3nc4ncccc4o3)ccc2Cl)cc1	6.0	-7.3
COc1ccc(OC)c(C=C2Oc3cc(C)cc(O)c3C2=O)c1	4.5	3.3
N#C/C(=C\c1ccccc1C(F)(F)F)c1nn(CCO)c(N)c1C#N	7.0	-8.7
CCn1c(C2CCN(S(=O)(=O)c3ccc(CC(C)C)cc3)C2)nc2cccnc21 (centres undefined)	19.0	-1.2
CC(=O)c1cccc(Nc2cc(C)nc3nnnn23)c1	5.0	17.6
Cc1ccc(-c2csc3nc(CN4CCOCC4)[nH]c(=O)c23)cc1C	24.0	-2.5
O=C(Cc1csc(NC(=O)c2cnccn2)n1)Nc1ccc(-n2cccn2)cc1	97.4*	-6.5
CCOc1ccc(-c2[nH]nc3c2C(c2ccccc2F)C(C#N)=C(N)O3)c(OCC)c1 (centres undefined)	51.0*	1.2
CCN(CC)C(=O)c1ccc(-n2cc(CNC(=O)C3CC3)cn2)cc1	-2.9	-3.1
